Measured values: the supplement of paper PMC6555819

Legend:
Test in all cases: PBM binding z-score (relative to random genomic background probes); higher = stronger binding; sequences stand for … in GC…GCGATTGACAGCGTAGAATGAAGG
[1] = system: PPARg:RXRa DBDmut IVT, anti-RXR (DBD mutation: RXRa K156A/R161A, NR concentration 270 nM, RXRa partner concentration 90 nM)
In short: (§1)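 On custom Agilent 4×180K arrays, double-stranded probes with 34-nt variable regions carried direct-repeat seeds, single-nucleotide variants, half-site ablations or random human genomic background. Ligand-free nuclear receptor dimers were applied for 1 h, and binding was read with antibodies against each partner (one per run). Binding z-scores come from regression-normalized fluorescence, with the random background probes as reference.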

[2] = system: PPARg:RXRa IVT, anti-PPARg (NR concentration 270 nM, RXRa partner concentration 90 nM)
In short: as §1

[3] = system: PPARg DBDmut:RXRa IVT, anti-PPARg (DBD mutation: PPARg1 K132A/R137A, NR concentration 270 nM, RXRa partner concentration 90 nM)
In short: as §1

[4] = system: PPARg DBDmut IVT, anti-PPARg (DBD mutation: PPARg1 K132A/R137A, NR concentration 270 nM)
In short: as §1

[5] = system: PPARg homodimer (NR concentration 180 nM)
In short: as §1

[6] = system: PXR:RXRa (NR concentration 270 nM, RXRa partner concentration 90 nM)
In short: as §1

[7] = system: PXR homodimer (NR concentration 270 nM)
In short: as §1

[8] = system: RARa:RXR (NR concentration 270 nM, RXRa partner concentration 90 nM)
In short: as §1

[9] = system: RARa homodimer (NR concentration 270 nM)
In short: as §1

[10] = system: RARb:RXRa (NR concentration 270 nM, RXRa partner concentration 90 nM)
In short: as §1

| Sequence | PBM binding z-score [1] | PBM binding z-score [2] | PBM binding z-score [3] | PBM binding z-score [4] | PBM binding z-score [5] | PBM binding z-score [6] | PBM binding z-score [7] | PBM binding z-score [8] | PBM binding z-score [9] | PBM binding z-score [10] |
| --- | --- | --- | --- | --- | --- | --- | --- | --- | --- | --- |
| CCTAGTTGGTCAGGAGGTCACACACCGGATATGA | 1.79 | 3.68 | 0.499 | 0.258 | 3.9 | 4.41 | 1.41 | 4.76 | 2.91 | 3.82 |
| GGAACGAGGGCATTCGAGTTGCTAGCATGGCGAT | 2.56 | 2.02 | -0.0761 | -0.825 | -0.911 | 2.3 | -0.0583 | 0.598 | -0.778 | 1.8 |
| ATCTCTAGGTAAGACTCTGTTCAGTGAAGAACGC | 2.14 | 1.19 | 0.717 | 0.753 | 0.889 | -0.0649 | 0.53 | 0.421 | 1.18 | 0.151 |
| TCATAAAGGTAATACAGGTGAAAGTCGGCATCTA | 3.29 | 2.39 | 0.311 | 0.578 | 1.44 | 1.05 | 0.48 | 1.52 | 0.815 | 1.43 |
| TCTATTCGTTGAAGGGCAACCGACGAGTCCGTTT | 2 | 0.764 | 0.959 | 0.28 | 0.703 | 0.999 | 0.546 | 0.933 | 0.583 | 1.56 |
| ATCTCTATGTAAAAGTTCAGTGAATCCCGAGGAT | -0.373 | 1.21 | 1.18 | 0.786 | 1.41 | 1.78 | 1.21 | 1.08 | 0.424 | 2.23 |
| TCTTGTAGATTAATAGAGGTTAAGAAAGTGCGCT | 2.32 | 0.996 | 0.986 | 0.929 | 1.23 | 3.4 | 0.795 | 2.2 | 0.565 | 1.21 |
| ATCTCTAGGTAACATGTTCAGTGAAAGAGAGGAC | 3.39 | 2.6 | 1.47 | 1.39 | -0.116 | 0.0539 | -0.0105 | 0.322 | -0.388 | 0.433 |
| CTTCCAAGGTCAGCAGGTCAGTGAAAGCGACGTG | 3.41 | 3.82 | -0.278 | -0.339 | 3.61 | 3.42 | 0.858 | 4.68 | 1.77 | 5.26 |
| TGAATGAGGTTATTAGATCAGGGAACGTTGCAAA | 2.05 | 2.98 | 1.48 | 0.859 | 0.948 | 0.902 | 0.241 | 1.43 | 0.496 | 1.24 |
| ACAGACAGGTGATGGAGGTAACTCAGGCTATCAT | 0.108 | 0.744 | 0.159 | -0.142 | -0.281 | -0.304 | -0.184 | 0.033 | -0.0178 | 0.173 |
| AGTCAAAGTGCAGGACGAGGTAACGTAAAGCACG | -0.506 | 0.274 | -0.356 | -0.388 | -0.0962 | -0.156 | -0.256 | 0.784 | -0.657 | 1.15 |
| ACTTACAGGTCAACGAGGTTATAGCACGCGTATA | 4.4 | 4.7 | 1.92 | 1.44 | 2.53 | 5.25 | 5.38 | 4.94 | 1.81 | 4.52 |
| CCTCGGAGGACAACAGGAGGTTAGAGCTGCCAGA | -0.279 | -0.491 | -1.7 | -1.73 | -0.214 | -0.222 | -0.363 | -0.127 | -0.352 | 1.32 |
| GCGACTGGGGCATAAGCAGGTTACCATAACTTAA | 3.36 | 3.18 | -0.0704 | -1.04 | 0.497 | 0.0393 | -0.431 | 0.498 | -0.34 | 0.653 |
| CCTACTGGGCCAGAAAGGTCATTGATGCCGATAA | 2.56 | 3.3 | -0.848 | -1.13 | 2.14 | 4.76 | 2.21 | 5.01 | 1.75 | 3.73 |
| CAAGCTAGGTCAAGGTCAAAGTCGGTTTGTGCCA | 4.41 | 5.17 | -0.662 | 0.302 | 3.54 | 5.15 | 1.35 | 5.06 | 1.43 | 5.2 |
| GTACCAAGGTAAATAGGTCGTTGATGAGTAGGCG | 1.71 | 2.84 | 0.778 | 0.523 | 0.489 | 0.181 | 0.0446 | 0.634 | 0.265 | 0.675 |
| TCATATAGGTAAAGGTCAAAGTCGAACGATATGA | 4.49 | 5.4 | 2.71 | 1.9 | 5.15 | 5.54 | 1.88 | 6.36 | 3.75 | 5.17 |
| ATATGTAGGTTACATCCGGGTAATTCAGGCTATG | 7.57 | 7.21 | 4.3 | 3.2 | 1.34 | 0.541 | 0.614 | 1.19 | 0.484 | 1.22 |
| GCGACTAGGGCAAAGCAGGTTACCATAAGGTTGG | 4.76 | 4.23 | -0.472 | -0.903 | 0.0824 | 0.293 | -0.481 | 0.775 | -1.2 | 1.1 |
| CCAGACAGGTGAGAACGTAACTCAGCCTCGATTA | 0.85 | 0.49 | 0.0295 | -0.354 | 0.692 | -0.267 | 0.209 | -0.0422 | 0.428 | 0.192 |
| CGTCCAAGGTCAGCAGGTCGGTGAAAGCGACGTG | 2.81 | 2.89 | -0.853 | -0.476 | 2.43 | 2.61 | -0.066 | 3.58 | 0.0156 | 5.19 |
| CGTCCAAGGTCATAGGACGTCAGTGAAGACAGAT | 2.61 | 3.41 | 0.547 | 0.692 | 1.99 | 4.09 | 1.1 | 4.61 | 1.29 | 4.77 |
